The list is not random: actives were taken first. Their share in the collection is about 1.1%.
MazEF act = increases E. coli MazEF RNase cleavage of RNA; actives 0.32% (n = 350,000); activation, % at 20 µM; FAM/BHQ RNA-DNA oligo cleavage fluorescence, 5 h; in the data active means activation above about 50%
Target sequence (P0AE70 whole entry, looked up): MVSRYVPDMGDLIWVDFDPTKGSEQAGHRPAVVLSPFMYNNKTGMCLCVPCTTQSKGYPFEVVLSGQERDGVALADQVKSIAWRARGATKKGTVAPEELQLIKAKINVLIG
BJeLR lethal = BJeLR cell viability loss; inhibition, % (test concentration not listed); AID 1554; BJeLR (HRASV12) viability, CellTiter-Glo ATP luminescence, 48 h; actives 0.17% (n = 300,000); in the data active means inhibition above about 50%; inconclusive means no clear call, values can overlap the other calls
PfHsp40 rescue = rescue of PfHsp40-mediated yeast toxicity | S. cerevisiae expressing PfHsp40, growth rescue, ATP luminescence | growth rescue, % at 12.5 µM | actives 0.68% (n = 340,000) | AID 504582; in the data active means growth rescue above about 28%, passing the limit was not always enough; inconclusive means no clear call, values can overlap the other calls;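 further: yeast W303a lacking pdr1 and pdr3 grown in galactose medium; growth measured after three days at 30 °C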
Yp Topo-I inh = Y. pestis Topo-I inhibition via cleavage products. Y. pestis Topo-I cleavage product accumulation, plate reader. activity, % at 10 µM. actives 0.064% (n = 360,000). AID 504884; in the data active means activity above about 50%, passing the limit was not always enough; inconclusive means no clear call, values can overlap the other calls
SARS 3CLpro inh = SARS-CoV 3CLpro protease inhibition; AID 1706; actives 0.14% (n = 290,000); recombinant SARS-CoV 3CLpro, quenched FRET peptide cleavage; inhibition, % at 6 µM; P0C6X7; in the data active means inhibition above about 12%
BioA inh = blocks M. tuberculosis BioA enzyme activity | purified M. tuberculosis BioA enzyme, plate reader | inhibition, % at 9.99 µM | actives 0.096% (n = 360,000) | AID 602481; in the data active means inhibition above about 40%; inconclusive means no clear call, values can overlap the other calls
* marks the source's active call; other numbers are inactive results.

For COc1ccc(O)c(C2=Nc3ccccc3N=C(c3ccco3)C2)c1 the results were MazEF act 20.3, BJeLR lethal -0.4, PfHsp40 rescue -1.1, Yp Topo-I inh -4.3, SARS 3CLpro inh 5.0 and BioA inh -2.0.
Screening C[C@@H]1CCCCO[C@H](CN(C)C(=O)Nc2ccc3c(c2)OCO3)[C@@H](C)CN([C@H](C)CO)C(=O)c2cc(NC(=O)Nc3ccc4c(c3)OCO4)ccc2O1 returned BioA inh -0.3.
CCn1c(/C=C/c2ccccc2[N+](=O)[O-])nc2ccccc2c1=O was read as MazEF act 2.6, BJeLR lethal -1.0, PfHsp40 rescue 2.3, Yp Topo-I inh 0.9, SARS 3CLpro inh 2.2 and BioA inh 1.1.
Screening C#CCOCCOCCOCCNc1nc(N2CCN(C(=O)[C@H](Cc3cc4ccccc4[nH]3)n3cc([C@@H](N)C(C)CC)nn3)CC2)nc(N2CCN(C(=O)[C@H](CCCCN)n3cc([C@@H](N)CO)nn3)CC2)n1 (stereo partly drawn) returned BJeLR lethal -3.7 and SARS 3CLpro inh -0.3.
`CCc1nnc(NC(=O)CSc2nc(-c3ccc(F)cc3)cc(-c3ccccc3)c2C#N)s1` gave MazEF act 62.6*, PfHsp40 rescue -1.3, Yp Topo-I inh 3.9 and SARS 3CLpro inh 1.9.
Cn1nnnc1SCC(=O)c1c(N)n(C2CC2)c(=O)[nH]c1=O was read as MazEF act -0.8, PfHsp40 rescue -0.8, Yp Topo-I inh 1.1 and BioA inh 0.1.
Screening CCOC(=O)c1cnc(-n2nc(C)cc2C)nc1NC1CCCCC1 returned MazEF act 8.0, BJeLR lethal -12.7, PfHsp40 rescue 91.8*, Yp Topo-I inh 7.9, SARS 3CLpro inh 5.4 and BioA inh 2.5.
For C[C@@H]1CN([C@H](C)CO)S(=O)(=O)c2ccc(/C=C/c3ccccc3)cc2O[C@@H]1CN(C)C(=O)c1cccnc1 the results were BioA inh 0.5.
`C=CCn1c(=O)/c(=C\c2ccccn2)s/c1=C(/C#N)C(=O)NCC1CCCO1` (stereo not drawn) gave MazEF act 264.2*, BJeLR lethal -5.4, PfHsp40 rescue -0.6, Yp Topo-I inh 6.2 and SARS 3CLpro inh -2.0.
For COc1ccc(-c2coc3cc(OC)cc(O)c3c2=O)cc1 the results were MazEF act -3.2, BJeLR lethal -9.0, PfHsp40 rescue 0.5, Yp Topo-I inh -0.6, SARS 3CLpro inh 3.2 and BioA inh -1.8.
`Cc1ccc(-n2nnnc2SCC(=O)c2c(N)n(C3CC3)c(=O)[nH]c2=O)cc1C` gave MazEF act 56.7*, PfHsp40 rescue 0.3, Yp Topo-I inh 2.5 and BioA inh -0.5.
`Cc1cc(C)c(OCC(=O)Nc2cccc(NC(=O)c3ccco3)c2)c(Br)c1` gave MazEF act -0.9, BJeLR lethal 12.3, PfHsp40 rescue 121.7*, Yp Topo-I inh 2.3, SARS 3CLpro inh 1.4 and BioA inh -2.0.
For CCN(CC)c1ccc(/C=N/NC(=O)c2ccc3nc[nH]c3c2)c(O)c1 the results were MazEF act 8.9, BJeLR lethal 52.8*, PfHsp40 rescue -0.7, Yp Topo-I inh -15.7, SARS 3CLpro inh -0.7 and BioA inh -1.1.
`CCCNC(=O)Nc1ccc2c(c1)OC[C@H](C)N(CC1CCCC1)C[C@@H](C)[C@@H](OC)CN(C)C2=O` gave BioA inh 2.4.
For C#CCOCCOCCOCCNc1nc(N2CCN(C(=O)CCCCCCCCCCNC(=O)Cn3cc(CCCCCN)nn3)CC2)nc(N2CCN(C(=O)CCCCCCCCCCNC(=O)[C@H]([C@@H](C)CC)n3cc(CCCCN=C(N)N)nn3)CC2)n1 the results were MazEF act -32.1, PfHsp40 rescue 29.1*, Yp Topo-I inh 24.4 and BioA inh -1.8.
Screening COc1cc2ncc(C(=O)c3ccccc3)c(N3CCN(Cc4ccccc4)CC3)c2cc1OC returned MazEF act -23.7, BJeLR lethal 11.7, PfHsp40 rescue 53.6*, Yp Topo-I inh 7.7, SARS 3CLpro inh 4.0 and BioA inh 1.1.
O=c1[nH]c(=O)n(C2OC(CO)C(O)C2O)cc1F (stereo not drawn) was read as MazEF act 6.8, PfHsp40 rescue 203.0* and Yp Topo-I inh 4.5.
For CCC(=O)Nc1ccc2c(c1)C(=O)N(C)C[C@@H](OC)[C@@H](C)CN(C(=O)C1CC1)[C@@H](C)CO2 the results were BioA inh 0.5.
For CCN(CC)c1ccc(/C=N/NC(=O)c2cccc(S(=O)(=O)Nc3ccccc3OC)c2)cc1 the results were MazEF act -12.4, BJeLR lethal -3.1, PfHsp40 rescue 0.3, Yp Topo-I inh 15.0 and SARS 3CLpro inh -2.2.
